Screen size: about 420,000 compounds; about 64,000 (15%) were called active. Another 27% or so got no clear call; they are omitted. The call rests on the fitted dose curve; in most records, active means well fitted inhibition curve with a large enough effect; inconclusive means small, poorly fitted or top-dose-only effect; inactive means flat fitted curve, though single readings scatter. The list is a sample of the results. A call without a number means that no potency is given here.
Test: qHTS for Inhibitors of human tyrosyl-DNA phosphodiesterase 1 (TDP1): qHTS in cells in absence of CPT; further: nearly all actives have a fitted effect of over 55% in size
Conditions: DT40 Tdp1-/- hTDP1 cells, no CPT, ATP luminescence, 48 h; activity change, negative = growth inhibition: at 46.2 µM (top of the series)
Method in brief: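 Chicken DT40 Tdp1-/- cells stably complemented with human TDP1 were seeded at 400 cells/well with DMSO in place of 20 nM camptothecin. After compound pinning, cells grew at least 48 hr at 37 °C; viability read by CellTiter-Glo luminescence.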
Potency means the concentration at half of the fitted maximal effect.

| Structure (SMILES) | Potency |
| --- | --- |
| CCOc1ccc(C(=O)CCN2CCOCC2)cc1 | 20.6 µM (active) |
| O=C(CCc1nc2ccccc2c(=O)[nH]1)OCC(=O)c1cccc(Cl)c1 | inactive |
| O=C(NNC(=O)c1ccc(Cl)nc1)c1ccc(Br)cc1 | inactive |
| CCc1cccc(NC(=O)CCNS(=O)(=O)c2cccc3nonc23)c1 | inactive |
| Cc1nn2c(=O)cc(COC(=O)c3ccccc3NC(=O)COc3ccccc3C)nc2s1 | inactive |
| CC1Cc2ccccc2N1C1=CC(=O)CC(C)(C)C1 (stereo not given) | inactive |
| O=C(CCl)N(Cc1cccc([N+](=O)[O-])c1)c1cccc(Cl)c1 | 4.11 µM (active) |
| Oc1c(C(c2cccs2)N2CCN(c3ccc(F)cc3)CC2)sc2ncnn12 (stereo not given) | inactive |
| CCCN=C1NC(=O)C(CC(=O)NCCc2ccc(OC)c(OC)c2)S1 (stereo not given) | inactive |
| COCCn1cnc2c1c(=O)n(CC(=O)NN)c(=O)n2Cc1ccccc1 | inactive |
| CO[C@H]1O[C@@H]2O[C@@]3(C)CC[C@@H]4[C@@H](C)CC[C@@H]([C@H]1C)[C@@]24OO3 | 0.891 µM (active) |
| CN(C)/C=C/C(=O)c1ccccc1F | inactive |
| O=C(O)c1cc(S(=O)(=O)Nc2ccc3cn[nH]c3c2)ccc1Br | inactive |
| O=[N+]([O-])c1cc(Br)c(O)c(/C=N/Nc2nc3ccccc3s2)c1 | 18.4 µM (active) |
| O=C(C[C@H]1CC[C@H]2[C@@H](COC[C@H](O)CN2C(=O)c2ccccn2)O1)N1CCN(c2ccccc2)CC1 | inactive |
| C[C@@H]1CN([C@@H](C)CO)C(=O)c2cc(Br)cnc2O[C@@H]1CN(C)C(=O)C1CCCCC1 | inactive |
| Cc1nonc1NC(=O)c1ccccc1Br | inactive |
| O=C(NCCN1CCN(Cc2ccccc2)CC1)c1cc2c(=O)[nH]c3ccccc3c2s1 | 25.9 µM (active) |
| CCOc1ccc(NC(=O)CC(Cc2ccc(Cl)cc2)C(=O)O)cc1 (stereo not given) | inactive |
| NC(=O)c1ccc(N2CCCC2)nc1 | inactive |
| COc1ccc2oc(=O)c(C(=O)N3CCN(c4ccccc4F)CC3)cc2c1 | inactive |
| Cc1ccc(NC(=O)CSc2nc3c(c(=O)[nH]2)CN(Cc2ccc4c(c2)OCO4)CC3)cc1C | inactive |
| Nc1nonc1-n1nnc(C(=O)N/N=C/c2cc(Br)ccc2O)c1CSC1=NCCS1 | 6.51 µM (active) |
| CCC(C)(C)NC(=O)CN(Cc1cccs1)C(=O)CNS(=O)(=O)c1ccc(F)cc1 | inactive |
| CC(=O)N1c2ccc(S(=O)(=O)N(C)CC(=O)N(C)Cc3ccccc3)cc2CC1C (stereo not given) | inactive |

| Structure (SMILES) | Potency |
| --- | --- |
| CC1CCC(NC(=O)c2ccc(N3CCCC3=O)cc2)CC1 (stereo not given) | inactive |
| O=C(O)C1=NN(c2c(F)c(F)cc(F)c2F)C(=O)CC1 | inactive |
| O=C(CNC(=O)c1ccc(Br)o1)Nc1ccccc1 | inactive |
| CC(C)CCn1c(CN(C)Cc2ccccc2)nc2c1c(=O)n(C)c(=O)n2C | 6.51 µM (active) |
| O=C(Oc1cccc(N2C(=O)C3C4c5ccccc5C(c5ccccc54)C3C2=O)c1)c1ccco1 (stereo not given) | 29.1 µM (active) |
| CN(C(=O)CN1CCN(c2cc(-c3ccc(OCc4ccccc4)cc3)ncn2)CC1)c1ccccc1 | 18.4 µM (active) |
| CCCn1c2ccccc2c2cnn(CC(=O)NCCCN3CCCCC3CC)c(=O)c21 (stereo not given) | inactive |
| COc1ccccc1NC(=O)CN1CCN(S(=O)(=O)c2ccc(Br)cc2)CC1 | inactive |
| C=CCC[C@H](CCCCC)OC(=O)/C=C/[C@H](O)[C@@H](O)C[C@@H](O)CC=C | 14.6 µM (active) |
| CCOC(=O)c1c(NC(=O)COc2cc(C)ccc2C(C)C)sc(C)c1C | inactive |
| Cc1ccc(N2C(=O)CC(NCc3ccc4c(c3)OCO4)C2=O)cc1Cl (stereo not given) | inactive |
| Cc1nc2cc(NC(=O)[C@@H]3C[C@@H](Sc4ccccn4)CN3Cc3ccccc3C)ccc2s1 | inactive |
| CCOC(=O)C1(CCOC)CCN(Cc2ccc(C(=O)OC)cc2)CC1 | inactive |
| C#CCCOC(=O)N1C2=NC(C(=O)OC)=C(C(=O)OC)[C@@H]3N(C)c4ccc(OC)cc4[C@]23C[C@H]1C(=O)OC | inactive |
| CC(C)Oc1ccc(C(=O)Nc2cc(=O)n(C)c(=O)n2C)cc1 | inactive |
| O=[N+]([O-])c1ccc(C=NN=Cc2ccc([N+](=O)[O-])cc2)cc1 | inactive |
| Nc1ccc(-n2nncc2-c2ccco2)cc1 | inactive |
| CC(=O)c1cc(-c2ccccc2)n(CC(=O)NC2CCCCC2)c1C | inactive |
| O=C(N/N=C/c1ccc(Cl)c(Cl)c1)c1ccc2nc[nH]c2c1 | 23.1 µM (active) |
| COc1cc(C(=S)N2CCOCC2)cc(OC)c1OC(=O)c1cc([N+](=O)[O-])cc([N+](=O)[O-])c1 | inactive |
| CC1=C(C(=O)OCC(C)C)C(c2ccc(OCc3ccccc3)cc2)N2C(=O)CCSC2=N1 (stereo not given) | 16.4 µM (active) |
| CC(C)(C)C(=O)/C(C#N)=C/c1ccc(O)cc1 | inactive |
| COc1ccc(NS(=O)(=O)c2cc(NC(=O)c3ccc(S(=O)(=O)N(C)C)cc3)ccc2N2CCOCC2)cc1 | inactive |
| COc1ccc(NC(=S)Nc2ccccc2Cl)cn1 | inactive |
| Cc1ccc(NS(=O)(=O)c2cccs2)cc1S(=O)(=O)N1CCCCCC1 | inactive |

| Structure (SMILES) | Potency |
| --- | --- |
| O=C(CSc1nnc2ccccn12)c1ccccc1 | inactive |
| O=C(CSc1nnc(-c2ccco2)n1-c1ccccc1)NCCc1ccccc1 | inactive |
| CCCCCCCCn1c2c(c(=N)c3c1CCC3)CCCC2 | 1.03 µM (active) |
| COC(=O)[C@]12CCCCC=C1N(Cc1ccco1)C(=O)[C@H](CC(=O)NCCCCc1ccccc1)C2 | 16.4 µM (active) |
| COc1ccc(OCCn2ccnc2C)cc1 | inactive |
| CN(C)c1ccc(/C=C2\NC(=S)N(Cc3ccccc3)C2=O)cc1 | 20.6 µM (active) |
| CC(=O)c1cccc(NC(=O)COc2ccc(S(=O)(=O)N3CCOCC3)cc2)c1 | inactive |
| CCc1nc(SCC(=O)Nc2ccccc2OC)n[nH]1 | inactive |
| O=C1CCC[C@@H]2CC(N3CCCCC3)C[C@@H]3CCN1[C@H]23 (stereo not given in full) | inactive |
| Cc1c(-c2ccccc2)cn2c1-c1ccc(C)n1CC2 | 16.4 µM (active) |
| N#CCCC(C#N)(c1cccnc1)N1CCOCC1 (stereo not given) | inactive |
| CC(=O)NC(=S)Nc1ccc(NC(=S)NC(=O)c2ccc([N+](=O)[O-])cc2)cc1 | inactive |
| COC(=O)C1(C(=O)OC)C/C=C\CN(S(=O)(=O)c2ccccc2[N+](=O)[O-])CCC1 | 16.4 µM (active) |
| Cc1ccc(OCCNC(=O)CNC(=O)c2ccc(C)c(C)c2)cc1 | inactive |
| O=C(C(Cl)Cl)N1CCN(c2ccccn2)CC1 | inactive |
| COc1ccc(S(=O)(=O)N2CCC(C(=O)OCC(=O)c3ccccc3)CC2)cc1[N+](=O)[O-] | inactive |
| CC(OC(=O)CN1C(=O)C2CCCCC2C1=O)C(=O)Nc1ncc(Cl)cc1Cl (stereo not given) | inactive |
| O=C1CCN(Cc2ccc([N+](=O)[O-])cc2)CCN1[C@H](CO)Cc1ccccc1 | inactive |
| C=C(Cl)COC(=O)C1C2C=CC(C2)C1C(=O)O (stereo not given) | inactive |
| O=C(NC1CCCCC1)c1ccc(CNc2c(N3CCOCC3)c(=O)c2=O)cc1 | inactive |
| COc1cccc(CNc2nc(NCc3cccs3)nc3ccsc23)c1 | 10.3 µM (active) |
| COc1ccc(N2CC(C(=O)N[C@@H](C)C(=O)N3CCCCC3)CC2=O)cc1 (stereo not given in full) | inactive |
| CCOc1cc2[nH]c(=S)n(CCN3CCCCC3C)c(=O)c2cc1OCC (stereo not given) | inactive |
| O=C(c1ccc(C(F)(F)F)cc1)N1CCC(c2nc(-c3ccc(S(=O)(=O)N4CCCC4)cc3)no2)CC1 | 18.4 µM (active) |
| CC(C)Oc1ccc(C(=O)NCC(=O)Nc2ccc3c(c2)CCC3)cc1 | inactive |

| Structure (SMILES) | Potency |
| --- | --- |
| CCCCCc1ccc(-c2cn(Cc3ccc4ccccc4c3)nn2)cc1 | inactive |
| Cc1nn(-c2ccccc2)c(=O)c2noc(C)c12 | inactive |
| Cc1cc(NC(=O)COc2ccc([N+](=O)[O-])cc2)no1 | inactive |
| Cn1cc(-c2nc3cncnc3n(-c3ccccc3)c2=O)c2ccccc21 | inactive |
| O=C(Nc1ccc(-n2ccnc2P(=O)(O)c2ccccc2)cc1)c1ccccc1Br | inactive |
| CCN(CC)CCNC(=O)c1ccc(NS(=O)(=O)c2ccc3c(c2)OCCO3)cc1 | inactive |
| CC1(c2ccccc2)NC(=O)N(CC(=O)N2CC(=O)Nc3ccccc32)C1=O (stereo not given) | inactive |
| CC(NC(=O)C(=O)NN=C1CCC(C(C)(C)C)CC1)c1ccccc1 (stereo not given) | inactive |
| COc1ccccc1-n1ccnc1SCC(=O)NC(C)(C)C | inactive |
| CCOc1ccc2nc(N3CCCC(C(=O)Nc4cc(C)ccc4C)C3)sc2c1 (stereo not given) | 18.4 µM (active) |
| COCC(=O)Nc1c(C(=O)N2CCCC2)oc2ccccc12 | inactive |
| COC(=O)c1ccc(CNC(=O)C2CCC(=O)N(Cc3ccccn3)C2)cc1 (stereo not given) | inactive |
| O=C(O)C1CCCN1S(=O)(=O)c1ccc(Br)cc1 (stereo not given) | inactive |
| CCc1ccc(NC(=O)N2CCc3ccccc3C2)cc1 | inactive |
| Cc1cc(C)cc(N(CC(=O)NC2CCCC2)C(=O)CCC(=O)Nc2nccs2)c1 | inactive |
| CCn1c(CSc2nc(C)cc(C)n2)nnc1SCC(N)=O | inactive |
| O=C(Nc1ccccc1-c1ccccc1)c1ccccc1[N+](=O)[O-] | inactive |
| COc1ccc(OC)c(NC(=O)c2ccc3c(c2)CCN3S(C)(=O)=O)c1 | inactive |
| Cc1cc(N=Nc2ccc3ccccc3c2)ccc1O | inactive |
| O=C(Cc1csc(Nc2nc(=S)[nH]c3ccccc23)n1)NCCCN1CCN(c2cccc(Cl)c2)CC1 | 9.2 µM (active) |
| CN(C)CCCn1c(SCCN2C(=O)c3ccccc3C2=O)nc2ccccc2c1=O | inactive |
| O=C1C(=O)N(CC2COc3ccccc3O2)c2ccccc21 (stereo not given) | 1.46 µM (active) |
| COc1cccc2c1OCC(CN1CCN(C3CCCCC3)C(CCO)C1)=C2 (stereo not given) | inactive |
| Cc1ccccc1-n1cc(CNC(=O)CC2C(=O)NCCN2C/C=C/c2ccccc2)cn1 (stereo not given) | inactive |
| CCCCNC(=O)c1nc(C2CCN(S(=O)(=O)c3ccc(F)c(F)c3)CC2)oc1-c1cccc(C(F)(F)F)c1 | inactive |

Reference: PubChem BioAssay AID686978 (National Center for Advancing Translational Sciences (NCATS), 2013)
